Laboratory results as given in PubChem BioAssay (EPA / NIEHS).
Active and inactive are the calls of the source. How the source made its calls: active means hit-call score of the fitted dose curve at least 0.9, where 1 is the maximum; inactive means score below 0.9.

Legend:
[1] = APR_HepG2_CellCycleArrest_24hr: Apredica 24-hour HepG2 Assay for Cell Cycle Arrest (AID 2282905); details: imaging, actives raise or lower the signal;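 further: cell cycle arrest scored as ratio of 2N to 4N nuclear DNA content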
Method in brief: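 Compounds (0.39 to 200 uM, final DMSO 0.5% v/v) are applied to HepG2 cells for 24 hours; cells are then fixed, permeabilized and nuclei labeled with Hoechst 33342. Automated imaging measures DNA content, and activity is fitted in both directions against DMSO.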

[2] = APR_HepG2_NuclearSize_24hr: Apredica 24-hour HepG2 Assay for Nuclear Size (AID 2282907); details: high-content imaging, actives raise or lower the signal
Method in brief: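 Nuclear size is measured by fluorescence high-content imaging of Hoechst-labelled HepG2 nuclei after 24 hr of treatment (0.39–200 uM, 0.5% DMSO). Cells are fixed in 3.7% formaldehyde before staining, and DMSO serves as the baseline for bidirectional curve fitting.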

[3] = APR_HepG2_CellLoss_24hr: Apredica 24-hour HepG2 Assay for Cell Loss (AID 2282908); details: high-content imaging;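 on AC50: fit in both directions so a hit may be cell loss or gain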
Method in brief: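 Nuclear count serves as the viability measure: treated cells are fixed, permeabilized and labelled with Hoechst 33342, and six images per well are analysed to identify valid nuclei. Doses span 0.39–200 uM, and activity in either direction is scored against DMSO.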

[4] = APR_HepG2_MicrotubuleCSK_24hr: Apredica 24-hour HepG2 Assay for Microtubule CSK Stabilty (AID 2282909); details: HepG2 microtubule cytoskeleton imaging, actives raise or lower the signal
Method in brief: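 Compounds were applied to HepG2 cells for 24 hours across 0.39–200 uM in duplicate, with final DMSO at 0.5% v/v. Fixed, permeabilized cells were labeled for alpha-tubulin and nuclei, and tubulin fluorescence was quantified by imaging, fitted bidirectionally against DMSO.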

[5] = APR_HepG2_MitoticArrest_24hr: Apredica 24-hour HepG2 Assay for Mitotic Arrest (AID 2282910); details: high-content imaging, actives raise or lower the signal
Method in brief: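 High-content imaging of fixed HepG2 cells labeled with Hoechst 33342 and anti-phospho-histone H3, after 24 h treatment. Ten concentrations 0.39 to 200 uM in duplicate, final DMSO 0.5%; changes fitted both directions relative to DMSO.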

[6] = APR_HepG2_MitoMass_24hr: Apredica 24-hour HepG2 Assay for Mitochondrial Mass (AID 2282912); details: high-content imaging, actives raise or lower the signal
Method in brief: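 After 24 hr of treatment at 0.39 to 200 uM, HepG2 cells take up 250 nM MitoTracker Red CMXRos for 30 min and are then fixed with 3.7% formaldehyde. Per-well images are quantified, and any change in either direction is scored against solvent.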

[7] = APR_HepG2_p53Act_24hr: Apredica 24-hour HepG2 Assay for p53 Activation (AID 2282913); details: high-content imaging, actives raise or lower the signal;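 further: p53 protein immunofluorescence averaged per cell in HepG2 with Hoechst nuclei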
Method in brief: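 Human HepG2 liver cells; 24 hr cpd treatment, 0.39–200 uM, 0.5% DMSO final. Fixed in 3.7% formaldehyde, permeabilized with 0.5% Triton X-100, stained with anti-p53/Cy5 plus Hoechst 33342. Six images per well at 20x; gain or loss vs DMSO.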

[8] = APR_HepG2_CellCycleArrest_72hr: Apredica 72-hour HepG2 Assay for Cell Cycle Arrest (AID 2282914); details: high-content imaging, actives raise or lower the signal
Method in brief: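 Read-out is Hoechst-stained nuclear DNA content measured by automated fluorescence imaging (20x, six images per well), fitted in both directions relative to DMSO. Human HepG2 liver cells received 0.39–200 uM compound for 72 hr at 0.5% v/v DMSO.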

[9] = APR_HepG2_CellLoss_72hr: Apredica 72-hour HepG2 Assay for Cell Loss (AID 2282915); details: high-content imaging
Method in brief: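 Cell number comes from Hoechst 33342-labelled nuclei, imaged at 20x after 3.7% formaldehyde fixation. Dosing was 0.39–200 uM, ten concentrations in duplicate, 0.5% DMSO final, for 72 h. Bidirectional fit relative to DMSO baseline.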

[10] = APR_HepG2_P-H2AX_72hr: Apredica 72-hour HepG2 Assay for H2AX Phosphorylation (AID 2282916); details: imaging, actives raise or lower the signal;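 further: phospho-histone H2A.x immunostain intensity per cell marking DNA damage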
Method in brief: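 Human hepatoma HepG2 cells are dosed across ten concentrations (0.39 to 200 uM, 0.5% v/v DMSO) and incubated 72 hr. Phospho-histone H2A.x is then detected by antibody staining alongside c-Jun and Hoechst, and quantified by automated fluorescence imaging.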

[11] = APR_HepG2_MitoMembPot_72hr: Apredica 72-hour HepG2 Assay for Mitochondrial Membrane Potential (AID 2282917); details: imaging, actives raise or lower the signal
Method in brief: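 Membrane potential read by MitoTracker Red CMXRos (250 nM, 30 min, pre-fixation) fluorescence imaging of HepG2 after 72 hr exposure. Ten concentrations, 0.39–200 uM, duplicate wells, 0.5% DMSO; fitted in both directions against DMSO baseline.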

[12] = APR_HepG2_MitoticArrest_72hr: Apredica 72-hour HepG2 Assay for Mitotic Arrest (AID 2282918); details: high-content imaging, actives raise or lower the signal
Method in brief: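 Read-out is phospho-histone H3 immunofluorescence with Hoechst nuclear segmentation, imaged at 20x. Human HepG2 liver cells received ten concentrations (0.39–200 uM, final DMSO 0.5% v/v) for 72 hr before fixation. Gain or loss of signal was fitted relative to DMSO.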

[13] = APR_HepG2_MicrotubuleCSK_72hr: Apredica 72-hour HepG2 Assay for Microtubule CSK Stabilty (AID 2282919); details: HepG2 microtubule cytoskeleton, high-content imaging, actives raise or lower the signal
Method in brief: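 High-content imaging of alpha-tubulin staining in fixed HepG2 cells after 72 hr treatment with ten concentrations from 0.39 to 200 uM (0.5% DMSO). Fitting was bidirectional against DMSO; taxol served as positive control.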

[14] = APR_HepG2_P-H2AX_24hr: Apredica 24-hour HepG2 Assay for H2AX Phosphorylation (AID 2282920); details: high-content imaging, actives raise or lower the signal
Method in brief: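 HepG2, 24 hr, cpd 0.39–200 uM (10 conc, duplicate), DMSO 0.5% v/v final. Fix 3.7% formaldehyde, Triton X-100 permeabilize, anti-phospho-H2A.x 1:200 + Hoechst 2 ug/mL. Imaged, bidirectional fit vs DMSO.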

[15] = APR_HepG2_StressKinase_72hr: Apredica 72-hour HepG2 Assay for Stress Kinase (AID 2282921); details: HepG2 stress kinase (phospho-c-Jun) imaging, actives raise or lower the signal
Method in brief: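 After a 72 h compound treatment spanning 0.39 to 200 uM, formaldehyde-fixed cells are labelled for phosphorylated c-Jun and nuclei, imaged by automated fluorescence microscopy, and activity is fitted in both directions relative to DMSO controls.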

[16] = APR_HepG2_StressKinase_24hr: Apredica 24-hour HepG2 Assay for Stress Kinase (AID 2282922); details: HepG2 stress kinase (phospho-c-Jun) imaging, actives raise or lower the signal
Method in brief: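 High-content imaging of phospho-c-Jun immunofluorescence in fixed, permeabilized HepG2 cells after 24 h dosing. Ten concentrations, 0.39 to 200 uM, run in duplicate at 0.5% v/v DMSO; gain or loss of signal versus DMSO.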

[17] = APR_HepG2_MitoMass_72hr: Apredica 72-hour HepG2 Assay for Mitochondrial Mass (AID 2282924); details: high-content imaging, actives raise or lower the signal;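 further: MitoTracker Red CMXRos stain intensity per cell imaged as mitochondrial mass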
Method in brief: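 Readout is imaged MitoTracker Red (250 nM, 30 min, pre-fixation) signal, fitted bidirectionally against DMSO baseline. Human HepG2 liver cells received compound 0.39–200 uM in duplicate for 72 hr, final DMSO 0.5%.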

[18] = APR_HepG2_NuclearSize_72hr: Apredica 72-hour HepG2 Assay for Nuclear Size (AID 2282925); details: high-content imaging, actives raise or lower the signal
Method in brief: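 Nuclear size was read by high-content imaging of Hoechst 33342 stain after formaldehyde fixation. Compounds ran 72 h on HepG2 at 0.39 to 200 uM, with final DMSO 0.5% v/v. Curves fitted both directions relative to DMSO control.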

[19] = APR_HepG2_MitoMembPot_24hr: Apredica 24-hour HepG2 Assay for Mitochondrial Membrane Potential (AID 2282911); details: imaging, actives raise or lower the signal
Method in brief: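 Cells are dosed for 24 hr across 0.39 to 200 uM with solvent held at 0.5% DMSO. They are then stained with 250 nM MitoTracker Red CMXRos for 30 min, fixed in 3.7% formaldehyde and imaged.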

[20] = APR_HepG2_p53Act_72hr: Apredica 72-hour HepG2 Assay for p53 Activation (AID 2282923); details: high-content imaging, actives raise or lower the signal;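 further: average cellular p53 protein immunofluorescence intensity in HepG2 cells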
Method in brief: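 Imaging-based endpoint: after 72 hr compound exposure (up to 200 uM, 0.5% DMSO), fixed and permeabilized monolayers were labelled with anti-p53 antibody and imaged; signal change in either direction was fitted relative to DMSO controls.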

Measured: AC50

CCCCCCCC(=O)OC
inactive: [1] | [2] | [3] | [4] | [5] | [6] | [7] | [8] | [9] | [10] | [11] | [12] | [13] | [14] | [15] | [16] | [17] | [18]

CC(N)=O
active: [9] 115 µM
inactive: [1] | [2] | [3] | [4] | [5] | [19] | [6] | [8] | [11] | [12] | [13] | [14] | [15] | [16] | [17] | [18]

CCCCCCCCCCCCCCCCO
inactive: [1] | [2] | [3] | [4] | [5] | [19] | [6] | [8] | [9] | [11] | [12] | [13] | [14] | [15] | [16] | [17] | [18]

NC=O
inactive: [1] | [2] | [3] | [4] | [5] | [19] | [6] | [8] | [9] | [11] | [12] | [13] | [14] | [15] | [16] | [17] | [18]

CCCC[C@H]1CN(CC2CCOCC2)C(=O)OC12CCN(C1(C)CCN(C(=O)c3c(C)ncnc3C)CC1)CC2
inactive: [1] | [2] | [3] | [4] | [5] | [19] | [6] | [7] | [8] | [9] | [11] | [12] | [13] | [14] | [15] | [16] | [17] | [18]

Cc1cn([C@H]2C=C[C@@H](CO)O2)c(=O)[nH]c1=O
inactive: [1] | [2] | [3] | [4] | [5] | [19] | [6] | [8] | [9] | [10] | [11] | [12] | [13] | [14] | [15] | [16] | [17] | [18]

O=C1NC(=O)C(c2ccccc2)(c2ccccc2)N1
inactive: [1] | [2] | [3] | [4] | [5] | [19] | [6] | [8] | [9] | [11] | [12] | [13] | [14] | [15] | [16] | [17] | [18]

CC(C)COC(=O)CCCCC(=O)OCC(C)C
inactive: [1] | [2] | [3] | [4] | [5] | [19] | [6] | [8] | [9] | [10] | [11] | [12] | [13] | [14] | [15] | [16] | [17] | [18]

CC(=O)O
active: [1] 97 µM | [3] 112 µM | [5] 126 µM | [8] 0.16 µM | [9] 49.4 µM | [11] 100 µM | [12] 92.8 µM | [14] 66.4 µM | [17] 0.0355 µM
inactive: [2] | [4] | [19] | [6] | [13] | [15] | [16] | [18]

O=[Si]=O
active: [9] 61.4 µM
inactive: [1] | [2] | [3] | [4] | [5] | [6] | [7] | [8] | [10] | [11] | [12] | [13] | [14] | [15] | [16] | [20] | [17] | [18]

CC(COCC(C)OC(=O)c1ccccc1)OC(=O)c1ccccc1 (stereo unspecified)
inactive: [1] | [2] | [3] | [4] | [5] | [19] | [6] | [8] | [9] | [10] | [11] | [12] | [13] | [14] | [15] | [16] | [17] | [18]

N[C@@H](Cc1c[nH]c2ccccc12)C(=O)O
inactive: [1] | [2] | [3] | [4] | [5] | [19] | [6] | [8] | [9] | [10] | [11] | [12] | [13] | [14] | [15] | [16] | [17] | [18]

Cc1ccc(-c2cc(C(F)(F)F)nn2-c2ccc(S(N)(=O)=O)cc2)cc1
inactive: [1] | [4] | [19] | [11] | [12] | [13] | [16] | [17] | [18]
active: [2] 118 µM | [3] 66.7 µM | [5] 53.2 µM | [6] 64 µM | [8] 28.6 µM | [9] 40.8 µM | [14] 106 µM | [15] 111 µM

CC(=O)O[C@]1(C(C)=O)CC[C@H]2[C@@H]3C=C(Cl)C4=CC(=O)[C@@H]5C[C@@H]5[C@]4(C)[C@H]3CC[C@@]21C
inactive: [1] | [2] | [3] | [4] | [5] | [19] | [6] | [8] | [9] | [11] | [12] | [13] | [14] | [15] | [16] | [17] | [18]
